From the supplement of paper PMC11732987, “Enantioselective OTUD7B fragment discovery through chemoproteomics screening and high-throughput optimisation” (Communications Chemistry, 2025)

What was measured:
Assay in all cases: log2 ratio of Biotin-Ahx-Ub-VS probe labelling (fragment/DMSO); higher = less target engagement (more negative = stronger competition), active = hit call of the paper (q ≤ 0.05, log2 ratio ≤ -1)
Details in all cases: compound concentration: 200 uM; treatment time: 3 h
USP34 = USP34 (UniProt Q70CQ2)
Chain of USP34 (Q70CQ2 whole entry, the tested form may be a part): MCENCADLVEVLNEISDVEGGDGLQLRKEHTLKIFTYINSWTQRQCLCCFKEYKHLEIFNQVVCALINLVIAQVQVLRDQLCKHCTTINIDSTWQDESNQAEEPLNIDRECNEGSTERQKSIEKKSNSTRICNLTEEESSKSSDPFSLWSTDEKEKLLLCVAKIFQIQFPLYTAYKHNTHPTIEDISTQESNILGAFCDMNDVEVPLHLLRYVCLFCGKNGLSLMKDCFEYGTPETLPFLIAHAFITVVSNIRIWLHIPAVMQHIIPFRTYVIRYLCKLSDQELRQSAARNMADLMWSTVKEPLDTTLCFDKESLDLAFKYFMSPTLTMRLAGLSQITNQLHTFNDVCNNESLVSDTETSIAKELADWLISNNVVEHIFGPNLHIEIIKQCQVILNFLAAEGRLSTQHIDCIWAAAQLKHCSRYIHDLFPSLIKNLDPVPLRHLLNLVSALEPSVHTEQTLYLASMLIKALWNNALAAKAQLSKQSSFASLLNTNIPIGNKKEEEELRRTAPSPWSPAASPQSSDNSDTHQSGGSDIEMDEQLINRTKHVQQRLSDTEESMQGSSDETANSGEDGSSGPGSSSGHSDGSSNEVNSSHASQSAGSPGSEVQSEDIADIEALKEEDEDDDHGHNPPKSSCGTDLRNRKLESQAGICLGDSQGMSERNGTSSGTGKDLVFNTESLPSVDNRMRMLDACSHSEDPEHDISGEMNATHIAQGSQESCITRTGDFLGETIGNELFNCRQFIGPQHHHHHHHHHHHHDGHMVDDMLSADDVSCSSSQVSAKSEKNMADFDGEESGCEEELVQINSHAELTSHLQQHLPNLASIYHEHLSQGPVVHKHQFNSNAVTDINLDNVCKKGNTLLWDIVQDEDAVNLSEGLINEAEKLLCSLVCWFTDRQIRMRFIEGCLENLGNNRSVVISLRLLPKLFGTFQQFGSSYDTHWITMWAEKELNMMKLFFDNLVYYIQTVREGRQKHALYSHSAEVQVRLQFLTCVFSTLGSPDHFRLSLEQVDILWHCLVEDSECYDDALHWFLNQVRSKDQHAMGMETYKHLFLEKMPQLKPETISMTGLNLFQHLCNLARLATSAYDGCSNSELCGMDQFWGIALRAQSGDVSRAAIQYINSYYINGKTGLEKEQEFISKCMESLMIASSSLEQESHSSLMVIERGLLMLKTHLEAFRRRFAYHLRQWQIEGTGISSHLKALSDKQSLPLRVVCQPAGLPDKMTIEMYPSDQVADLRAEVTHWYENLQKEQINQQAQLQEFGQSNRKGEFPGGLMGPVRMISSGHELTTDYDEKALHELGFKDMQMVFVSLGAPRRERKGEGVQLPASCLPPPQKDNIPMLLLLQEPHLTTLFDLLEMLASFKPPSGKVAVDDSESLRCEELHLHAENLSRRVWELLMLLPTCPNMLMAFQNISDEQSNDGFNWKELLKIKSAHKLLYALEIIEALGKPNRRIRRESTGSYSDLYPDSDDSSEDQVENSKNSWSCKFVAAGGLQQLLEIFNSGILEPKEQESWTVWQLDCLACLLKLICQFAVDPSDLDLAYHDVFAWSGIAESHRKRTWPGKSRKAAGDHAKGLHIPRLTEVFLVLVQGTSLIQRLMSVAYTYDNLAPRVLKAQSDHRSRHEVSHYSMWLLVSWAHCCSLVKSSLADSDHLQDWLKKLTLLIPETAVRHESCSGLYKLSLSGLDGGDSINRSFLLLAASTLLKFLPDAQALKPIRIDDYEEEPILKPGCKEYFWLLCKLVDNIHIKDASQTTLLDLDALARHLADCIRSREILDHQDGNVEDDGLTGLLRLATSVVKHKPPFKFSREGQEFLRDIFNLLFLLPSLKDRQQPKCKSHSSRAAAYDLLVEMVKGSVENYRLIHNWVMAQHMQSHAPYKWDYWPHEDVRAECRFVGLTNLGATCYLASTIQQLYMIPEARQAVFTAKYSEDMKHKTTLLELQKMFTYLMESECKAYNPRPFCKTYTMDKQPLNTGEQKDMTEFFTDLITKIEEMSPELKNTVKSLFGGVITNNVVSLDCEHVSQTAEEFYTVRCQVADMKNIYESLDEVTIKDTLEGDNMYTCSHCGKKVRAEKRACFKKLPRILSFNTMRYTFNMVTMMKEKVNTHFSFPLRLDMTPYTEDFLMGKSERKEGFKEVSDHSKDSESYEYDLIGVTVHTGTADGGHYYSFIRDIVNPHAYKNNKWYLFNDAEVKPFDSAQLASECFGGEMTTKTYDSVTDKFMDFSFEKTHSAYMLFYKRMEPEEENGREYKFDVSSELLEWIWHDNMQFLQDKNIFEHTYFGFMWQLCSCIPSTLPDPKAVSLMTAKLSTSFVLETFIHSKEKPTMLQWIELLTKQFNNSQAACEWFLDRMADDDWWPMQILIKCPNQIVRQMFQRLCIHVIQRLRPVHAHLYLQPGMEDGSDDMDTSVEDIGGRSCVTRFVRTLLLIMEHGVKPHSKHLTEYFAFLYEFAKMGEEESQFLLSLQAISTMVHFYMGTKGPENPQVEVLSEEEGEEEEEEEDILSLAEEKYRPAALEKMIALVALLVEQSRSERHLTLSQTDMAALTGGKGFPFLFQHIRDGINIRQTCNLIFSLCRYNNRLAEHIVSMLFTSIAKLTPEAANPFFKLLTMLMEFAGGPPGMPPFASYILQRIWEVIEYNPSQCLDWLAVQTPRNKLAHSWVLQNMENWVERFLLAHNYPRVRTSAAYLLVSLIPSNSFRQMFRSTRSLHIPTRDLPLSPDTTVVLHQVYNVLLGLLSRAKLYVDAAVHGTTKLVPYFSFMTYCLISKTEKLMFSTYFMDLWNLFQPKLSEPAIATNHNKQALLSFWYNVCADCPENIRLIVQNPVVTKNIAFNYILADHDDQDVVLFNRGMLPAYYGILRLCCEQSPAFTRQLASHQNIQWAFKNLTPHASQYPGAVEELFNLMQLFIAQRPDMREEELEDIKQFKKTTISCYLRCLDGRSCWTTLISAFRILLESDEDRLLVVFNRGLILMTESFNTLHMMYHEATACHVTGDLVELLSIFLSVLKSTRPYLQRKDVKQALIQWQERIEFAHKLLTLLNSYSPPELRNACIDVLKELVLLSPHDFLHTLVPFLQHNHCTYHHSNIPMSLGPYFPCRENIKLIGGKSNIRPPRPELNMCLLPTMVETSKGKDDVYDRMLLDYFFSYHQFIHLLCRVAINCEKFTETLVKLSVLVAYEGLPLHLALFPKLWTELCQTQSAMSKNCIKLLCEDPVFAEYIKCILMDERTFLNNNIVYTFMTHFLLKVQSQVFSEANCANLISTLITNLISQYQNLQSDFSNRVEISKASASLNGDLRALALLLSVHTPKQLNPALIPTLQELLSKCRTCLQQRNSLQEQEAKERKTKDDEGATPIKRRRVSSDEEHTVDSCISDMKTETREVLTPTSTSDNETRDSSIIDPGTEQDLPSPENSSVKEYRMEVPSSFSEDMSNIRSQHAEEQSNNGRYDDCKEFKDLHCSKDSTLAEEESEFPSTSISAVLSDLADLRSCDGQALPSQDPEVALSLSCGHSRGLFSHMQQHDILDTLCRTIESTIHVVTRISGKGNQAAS
How it was run: (§1)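 HEK293T lysate, 495 µg per sample in Tris/CHAPS/IGEPAL buffer with protease inhibitors, was treated in triplicate with fragment at 200 µM or vehicle for 3 h and then with Biotin-Ahx-Ub-VS at 0.5 µM final for 1 h. Labelled DUBs were NeutrAvidin-enriched, digested with LysC and trypsin, and run by diaPASEF LC-MS/MS. Spectronaut label-free quantities were global-median-normalised, and values are average log2 fragment/vehicle ratios by unpaired t-test on proteins with ≥2 unique peptides.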

USP36 = target: T1, USP36 (UniProt Q9P275)
T1 sequence (whole entry): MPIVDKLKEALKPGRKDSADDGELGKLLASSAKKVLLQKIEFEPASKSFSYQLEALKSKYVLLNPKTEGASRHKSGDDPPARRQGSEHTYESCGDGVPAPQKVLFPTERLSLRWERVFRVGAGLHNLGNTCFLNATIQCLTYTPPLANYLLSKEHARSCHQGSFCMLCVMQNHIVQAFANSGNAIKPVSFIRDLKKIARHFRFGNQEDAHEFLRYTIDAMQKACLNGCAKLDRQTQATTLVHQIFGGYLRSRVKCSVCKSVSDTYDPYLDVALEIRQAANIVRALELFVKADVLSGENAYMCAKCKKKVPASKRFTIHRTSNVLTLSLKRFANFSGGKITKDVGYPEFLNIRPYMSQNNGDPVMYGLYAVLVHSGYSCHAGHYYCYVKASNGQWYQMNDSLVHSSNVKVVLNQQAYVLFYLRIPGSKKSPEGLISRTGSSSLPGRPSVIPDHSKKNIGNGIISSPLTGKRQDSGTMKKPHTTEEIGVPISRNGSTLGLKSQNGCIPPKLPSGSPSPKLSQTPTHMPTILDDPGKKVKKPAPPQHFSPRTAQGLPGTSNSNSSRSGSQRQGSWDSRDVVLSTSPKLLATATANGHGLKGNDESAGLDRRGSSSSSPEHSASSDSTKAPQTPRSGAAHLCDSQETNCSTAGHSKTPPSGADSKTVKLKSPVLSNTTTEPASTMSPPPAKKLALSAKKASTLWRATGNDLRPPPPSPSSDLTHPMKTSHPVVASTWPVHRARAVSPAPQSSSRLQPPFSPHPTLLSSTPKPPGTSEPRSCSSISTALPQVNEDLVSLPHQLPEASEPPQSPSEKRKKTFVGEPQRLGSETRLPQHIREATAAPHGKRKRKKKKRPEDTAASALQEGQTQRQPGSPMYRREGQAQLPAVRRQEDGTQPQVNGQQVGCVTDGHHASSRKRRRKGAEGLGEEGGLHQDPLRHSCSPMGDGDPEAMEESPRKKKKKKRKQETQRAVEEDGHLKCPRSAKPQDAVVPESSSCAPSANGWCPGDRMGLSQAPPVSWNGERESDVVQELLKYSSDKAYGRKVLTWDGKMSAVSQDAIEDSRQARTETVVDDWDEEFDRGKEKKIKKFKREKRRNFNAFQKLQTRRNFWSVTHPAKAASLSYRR
How it was run: as §1

USP38 = target: T2, USP38 (UniProt Q8NB14)
T2 sequence (whole entry): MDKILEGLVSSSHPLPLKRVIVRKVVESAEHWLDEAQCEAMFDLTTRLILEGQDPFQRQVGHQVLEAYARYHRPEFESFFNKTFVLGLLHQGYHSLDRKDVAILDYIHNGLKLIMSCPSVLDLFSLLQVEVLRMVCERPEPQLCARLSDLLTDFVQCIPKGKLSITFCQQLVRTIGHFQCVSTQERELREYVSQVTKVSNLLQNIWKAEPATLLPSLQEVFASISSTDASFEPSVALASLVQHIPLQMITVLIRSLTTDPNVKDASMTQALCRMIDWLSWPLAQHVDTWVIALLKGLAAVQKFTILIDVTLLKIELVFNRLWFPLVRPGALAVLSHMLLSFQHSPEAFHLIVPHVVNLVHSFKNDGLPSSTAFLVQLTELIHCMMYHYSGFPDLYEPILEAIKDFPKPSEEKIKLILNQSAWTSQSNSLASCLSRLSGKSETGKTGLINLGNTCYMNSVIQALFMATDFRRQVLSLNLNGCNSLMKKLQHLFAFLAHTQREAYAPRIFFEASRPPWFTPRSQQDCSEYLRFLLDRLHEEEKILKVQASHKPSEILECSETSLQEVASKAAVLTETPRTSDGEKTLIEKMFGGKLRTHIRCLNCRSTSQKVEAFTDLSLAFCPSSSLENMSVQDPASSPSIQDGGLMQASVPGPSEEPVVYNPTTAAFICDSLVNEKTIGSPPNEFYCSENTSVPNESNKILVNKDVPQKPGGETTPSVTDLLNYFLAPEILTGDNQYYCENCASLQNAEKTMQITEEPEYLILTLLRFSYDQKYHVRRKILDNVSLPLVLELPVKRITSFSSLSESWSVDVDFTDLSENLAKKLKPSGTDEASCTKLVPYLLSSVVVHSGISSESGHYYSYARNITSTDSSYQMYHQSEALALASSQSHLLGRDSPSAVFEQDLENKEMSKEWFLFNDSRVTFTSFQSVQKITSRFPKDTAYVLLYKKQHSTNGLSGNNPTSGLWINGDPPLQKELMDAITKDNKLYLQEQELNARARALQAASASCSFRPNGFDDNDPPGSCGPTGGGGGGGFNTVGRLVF
How it was run: as §1

USP39 = target: T3, USP39 (UniProt Q53GS9)
T3 sequence (whole entry): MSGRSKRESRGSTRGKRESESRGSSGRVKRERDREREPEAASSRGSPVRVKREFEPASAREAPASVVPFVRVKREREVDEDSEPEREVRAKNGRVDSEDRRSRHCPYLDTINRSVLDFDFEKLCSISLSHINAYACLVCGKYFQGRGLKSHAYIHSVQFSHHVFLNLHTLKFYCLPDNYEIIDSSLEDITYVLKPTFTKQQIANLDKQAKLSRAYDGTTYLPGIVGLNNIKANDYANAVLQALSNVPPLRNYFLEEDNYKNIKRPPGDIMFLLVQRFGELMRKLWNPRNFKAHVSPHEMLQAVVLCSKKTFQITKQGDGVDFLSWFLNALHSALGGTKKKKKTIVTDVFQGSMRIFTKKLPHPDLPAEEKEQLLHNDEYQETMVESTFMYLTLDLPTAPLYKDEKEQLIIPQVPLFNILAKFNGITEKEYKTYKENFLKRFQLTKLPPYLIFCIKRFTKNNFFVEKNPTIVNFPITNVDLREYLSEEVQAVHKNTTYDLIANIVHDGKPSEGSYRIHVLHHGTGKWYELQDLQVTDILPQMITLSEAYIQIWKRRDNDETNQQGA
How it was run: as §1

USP4 = target: T4, USP4 (UniProt Q13107)
T4 sequence (whole entry): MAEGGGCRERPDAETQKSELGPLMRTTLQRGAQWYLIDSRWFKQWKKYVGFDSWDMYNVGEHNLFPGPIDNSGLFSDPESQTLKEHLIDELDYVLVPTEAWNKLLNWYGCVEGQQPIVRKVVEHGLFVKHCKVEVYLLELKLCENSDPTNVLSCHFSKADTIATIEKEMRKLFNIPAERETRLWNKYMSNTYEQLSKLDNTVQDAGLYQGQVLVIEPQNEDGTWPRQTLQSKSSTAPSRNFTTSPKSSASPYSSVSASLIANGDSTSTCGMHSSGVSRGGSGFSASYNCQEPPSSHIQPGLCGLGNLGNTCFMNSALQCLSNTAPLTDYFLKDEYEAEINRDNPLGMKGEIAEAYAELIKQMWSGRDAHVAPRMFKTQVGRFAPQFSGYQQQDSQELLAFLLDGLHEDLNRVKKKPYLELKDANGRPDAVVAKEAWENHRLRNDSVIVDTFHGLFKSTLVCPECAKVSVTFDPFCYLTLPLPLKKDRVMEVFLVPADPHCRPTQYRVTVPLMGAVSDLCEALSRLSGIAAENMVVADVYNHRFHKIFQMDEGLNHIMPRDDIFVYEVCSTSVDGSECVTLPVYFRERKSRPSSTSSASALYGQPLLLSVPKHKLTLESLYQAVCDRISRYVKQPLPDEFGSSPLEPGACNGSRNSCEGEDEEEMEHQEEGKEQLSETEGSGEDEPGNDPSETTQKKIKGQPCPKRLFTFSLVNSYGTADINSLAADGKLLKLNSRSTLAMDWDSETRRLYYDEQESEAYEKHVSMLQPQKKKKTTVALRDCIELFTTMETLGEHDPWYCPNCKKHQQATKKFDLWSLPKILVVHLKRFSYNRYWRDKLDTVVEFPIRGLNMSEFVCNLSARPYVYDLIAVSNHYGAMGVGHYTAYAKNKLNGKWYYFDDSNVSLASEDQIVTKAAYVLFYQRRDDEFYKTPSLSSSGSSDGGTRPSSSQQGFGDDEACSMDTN
How it was run: as §1

Measured: log2 ratio of Biotin-Ahx-Ub-VS probe labelling

Cl.O=C(CCl)N[C@H]1C[C@@H](n2cccn2)C1
inactive: USP34 -0.109 | USP36 0.0625 | USP38 0.192 | USP39 0.31 | USP4 -0.0753
